Source: PubChem
The list is not random: actives were taken first. Their share in the collection is about 2.7%.
ATG4B inh = ATG4B protease inhibitors, primary screen, biochemical, fluorescence, uHTS; ATG4B cleavage of LC3-PLA2, NBD-HPC fluorescence, 1 h; inhibition, % at 8.33 µM; 340,000 compounds, 0.51% hits; AID 504462, 2011; in the data active = inhibition above about 40%
NRP1-CendR mod = modulators of CendR peptide binding to NRP-1, primary screen, biochemical, fluorescence polarization, uHTS | 360,000 compounds, 0.85% hits | inhibition, % at 25 µM | AID 602438, 2012 | Neuropilin-1 (Homo sapiens), O14786 | FAM-RPARPAR peptide binding to NRP-1;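 active = inhibition or corrected inhibition above about 18%, plus a signal ratio from 0.5 to 1.5, limit read from the data, passing the limit was not always enough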
Target sequence (O14786 whole entry, looked up): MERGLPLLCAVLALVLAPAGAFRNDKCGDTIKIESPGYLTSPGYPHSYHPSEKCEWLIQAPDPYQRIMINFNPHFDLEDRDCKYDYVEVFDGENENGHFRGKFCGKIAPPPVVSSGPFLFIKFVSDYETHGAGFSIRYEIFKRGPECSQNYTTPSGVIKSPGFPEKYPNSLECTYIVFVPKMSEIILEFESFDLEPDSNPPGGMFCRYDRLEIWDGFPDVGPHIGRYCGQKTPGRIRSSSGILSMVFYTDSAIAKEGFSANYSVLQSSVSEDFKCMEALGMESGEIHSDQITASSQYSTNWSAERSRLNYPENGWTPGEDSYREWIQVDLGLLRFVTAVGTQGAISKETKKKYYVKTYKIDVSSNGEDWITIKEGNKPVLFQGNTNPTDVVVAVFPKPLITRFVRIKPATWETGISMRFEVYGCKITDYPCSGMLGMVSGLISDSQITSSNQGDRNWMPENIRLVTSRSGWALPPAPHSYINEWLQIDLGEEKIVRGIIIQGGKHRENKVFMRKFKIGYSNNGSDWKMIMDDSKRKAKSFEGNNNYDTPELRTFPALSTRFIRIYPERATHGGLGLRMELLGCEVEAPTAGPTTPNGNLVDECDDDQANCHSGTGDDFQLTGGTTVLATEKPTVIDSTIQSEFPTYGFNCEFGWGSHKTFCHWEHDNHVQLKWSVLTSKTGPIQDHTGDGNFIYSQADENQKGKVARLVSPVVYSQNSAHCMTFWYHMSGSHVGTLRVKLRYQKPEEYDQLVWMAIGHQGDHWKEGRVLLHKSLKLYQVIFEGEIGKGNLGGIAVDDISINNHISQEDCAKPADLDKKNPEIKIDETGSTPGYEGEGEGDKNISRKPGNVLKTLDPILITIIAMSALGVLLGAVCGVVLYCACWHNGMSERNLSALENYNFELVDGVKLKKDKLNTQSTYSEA
SKN-1 inh = suppressors of acrylamide-induced Pgst-4::GFP reporter in worms, primary screen, SKN-1 inhibitor project, whole organism, uHTS, GFP/RFP fluorescence ratio, strain VP596; inhibition, % at 21.8 µM; AID 624304, 2012; C. elegans VP596 Pgst-4::GFP/RFP ratio, 24 h; 360,000 compounds, 0.49% hits;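 active = interference check ratio from 0.5 to 1.5 plus GFP to RFP signal ratio inhibition reaching or exceeding a fixed threshold, cut at about 30% in these data, passing the limit was not always enough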
CFTR F508del cor = F508del CFTR correction, initial screen, CFBE line, single point | 350,000 compounds, 0.36% hits | CFBE cells, YFP halide quenching; stimulated with forskolin plus potentiator P3; % fluorescence drop versus neutral controls | activity (quench increase), % at 7.58 µM;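 active = mean added fluorescence quench of at least 8% versus neutral control, with both replicates also reaching 8%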;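 also: cells transiently co-express mutant CFTR-F508del with the halide-sensitive YFP; corrector assay measuring rescue of mutant channel to the surface after 24 h compound exposure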
MPTP inh = mitochondrial permeability transition pore inhibitors, primary screen, biochemical, isolated mouse mitochondria, absorbance | inhibition, % at 10 µM | AID 602449, 2012 | Ca2+ swelling absorbance, 30 min | 360,000 compounds, 1.4% hits;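 active = inhibition of 50% or more, scaled per plate between neutral and stimulator controls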
Of the large screens only hits and unclear results are named; the others gave an inactive call.

CCOC(=O)C1=CN(Cc2cccc(I)c2)S(=O)(=O)N(C)C1C (stereo not drawn)	CFTR F508del cor 12
COc1ccc(OC)c(NC(=O)Nc2c(O)ccc3ccccc23)c1	none
COc1cccc(S(=O)(=O)N(C)C[C@@H]2Oc3cc(C4=CCCC4)ccc3S(=O)(=O)N([C@H](C)CO)C[C@H]2C)c1	CFTR F508del cor 10.7 (no result: ATG4B inh, NRP1-CendR mod, SKN-1 inh, MPTP inh)
C[C@@H]1CCCCO[C@@H](CN(C)C(=O)C2CCCCC2)[C@@H](C)CN([C@@H](C)CO)C(=O)c2cc(NC(=O)NC3CCCCC3)ccc2O1	none (no result: ATG4B inh, NRP1-CendR mod, SKN-1 inh, MPTP inh)
COc1ccc(CCNC(=S)Nc2ccc(C(C)C)cc2)cc1	none
Cc1nn(C(=O)CCC(=O)NCc2cccc(F)c2)c2ccccc12	SKN-1 inh 34
O=C(Nc1ccccc1)N1CCSc2cc(Cl)ccc21	none (no result: CFTR F508del cor)
CCCCN=Cc1c(C)[nH]n(-c2ccccc2)c1=S	none
Cc1nnc(SCc2nnc(-c3cccs3)o2)n1Cc1ccccc1	none
Cc1nc(Nc2ccc(S(N)(=O)=O)cc2)oc1C	NRP1-CendR mod 26 (no result: CFTR F508del cor)
CCc1nnc(SCC(=O)N2CCCc3ccccc32)nc1CC	none (no result: CFTR F508del cor)
COc1ccc(C(=O)O/N=C(\N)c2ccccc2)c(OC)c1	NRP1-CendR mod 18 (no result: CFTR F508del cor)
C=C(C)COc1ccc(-c2[nH]ncc2-c2ccc(OC)cc2)c(O)c1	none
CC(C)=CCC/C(C)=C/CNC(=O)C[C@H]1C[C@H](C(=O)N(C(C)C)C(C)C)[C@@]2(C)c3[nH]c4ccc(Cl)cc4c3CCN2C1=O	NRP1-CendR mod 27.1
O=C(CSC1=NNC(c2ccccn2)S1)Nc1ccccc1 (stereo not drawn)	CFTR F508del cor 11
Cc1oc(-c2ccccc2)cc1C(=O)Nc1cccc(C(=O)O)c1	none (no result: CFTR F508del cor)
Nc1nn(-c2ccccc2)c(N)c1N=Nc1cccc(F)c1	CFTR F508del cor 10.9
Cc1ccc(-n2c(C)cc(C)c(C#N)c2=O)cc1C	NRP1-CendR mod 30 (no result: CFTR F508del cor)
C[C@@H]1CN([C@@H](C)CO)C(=O)c2cc(C#Cc3ccncc3)cnc2O[C@@H]1CN(C)Cc1ccncc1	none (no result: ATG4B inh, NRP1-CendR mod, SKN-1 inh, MPTP inh)
Cc1ccc(S(=O)(=O)N2CCN(CC(=O)N(CC(C)C)c3c(N)n(CC(C)C)c(=O)[nH]c3=O)CC2)c(C)c1	NRP1-CendR mod 49 (no result: CFTR F508del cor)
O=S(=O)(Nc1cccc(Cl)c1)c1cccc(-n2cnnn2)c1	NRP1-CendR mod 20
CC(C)(C)NC(=O)CN(C(=O)CCC(=O)Nc1nccs1)c1cccc(C(F)(F)F)c1	SKN-1 inh 35
O=C(C=Cc1ccccc1)c1cc(Br)ccc1O	SKN-1 inh 43
CCN(Cc1ccccc1)S(=O)(=O)c1ccc(C(=O)N(CCCN(C)C)c2nc3cc4c(cc3s2)OCO4)cc1	none
Cc1ccc(F)c(C2C3C=CCC(c4cccc(-c5ccc(N(C)C)cc5)c4)C3C(=O)N2Cc2ccccc2)c1 (stereo not drawn)	SKN-1 inh 44
Cc1ccc(-c2csc(NC(=O)c3c(C)noc3C)n2)cc1	none
COC(=O)c1ccc(Nc2cc(C)nc3ncnn23)cc1	SKN-1 inh 37 (no result: CFTR F508del cor)
O=C(Cn1ccc(NC(=O)OCc2ccccc2)nc1=O)NCCCn1ccnc1	NRP1-CendR mod 32.9
Cc1ccc(S(=O)(=O)N[C@H](C(=O)OCC(=O)NC(=O)C2CCCCC2)C(C)C)cc1	CFTR F508del cor 12
Cc1csc(=O)n1CCC(=O)OCC(=O)c1c(N)n(CC(C)C)c(=O)n(C)c1=O	none
Cc1cc(NC(=O)Cc2ccsc2)ccc1Br	SKN-1 inh 63
C[C@H]1CCCCO[C@H](CN(C)CC2CC2)[C@@H](C)CN([C@@H](C)CO)C(=O)c2cc(NC(=O)Nc3ccc4c(c3)OCO4)ccc2O1	none (no result: ATG4B inh, NRP1-CendR mod, SKN-1 inh, MPTP inh)
COc1ccccc1Nc1nc(Cl)nc(Nc2ccccc2OC)n1	NRP1-CendR mod 26
COc1ccc(COc2cc(-c3cccc(OC)c3)nc3ccc(NC(=O)c4ccccc4)cc23)cc1	none
O=C1C=C(c2cccc3c2Oc2ccccc2S3)C[C@@H](c2ccc(Cl)cc2)C1	NRP1-CendR mod 29
CN1CCN(C(=O)C[C@H]2CC[C@H]3[C@@H](COC[C@@H](O)CN3Cc3cccc(-c4ccncc4)c3)O2)CC1	none (no result: ATG4B inh, NRP1-CendR mod, SKN-1 inh, MPTP inh)
CCOC(=O)c1ccc(N2CCOCC2)c(NC(=O)c2c(-c3ccccc3)noc2C)c1	CFTR F508del cor 16
Cc1nnc(NC(=O)c2cc(S(=O)(=O)N(C)C)ccc2N2CCCC2)s1	NRP1-CendR mod 23
O=C(c1cccc(F)c1)N1CCN(c2cccc(C(F)(F)F)c2)CC1	SKN-1 inh 39 (no result: CFTR F508del cor)
COc1ccc(CN(C)C[C@H]2Oc3ccc(NS(=O)(=O)c4cccs4)cc3C(=O)N([C@H](C)CO)C[C@@H]2C)cc1	none (no result: ATG4B inh, NRP1-CendR mod, SKN-1 inh, MPTP inh)
Fc1ccc(CSc2nnc(-c3cccs3)o2)cc1	SKN-1 inh 58.3
CC(=NNC(=S)Nc1ccc(C)cc1)c1ccccn1	CFTR F508del cor 16.0
CCCn1cnc2cc(NCc3cccc(OC)c3O)ccc21	SKN-1 inh 35 (no result: CFTR F508del cor)
Cc1nn(-c2ccccc2)c(N)c1N=Nc1cccnc1	none
CC(CCOC1=NS(=O)(=O)c2ccccc21)NC(=O)C(=O)Nc1ccccc1 (stereo not drawn)	none
C/C=C/c1cnc2c(c1)C(=O)N([C@H](C)CO)C[C@@H](C)[C@H](CN(C)S(=O)(=O)c1ccc(F)cc1)O2	none (no result: ATG4B inh, NRP1-CendR mod, SKN-1 inh, MPTP inh)
Cn1c(=O)c2[nH]c(SCCN3CCCCC3)nc2n(C)c1=S	NRP1-CendR mod 20.5
O=C(NCc1ccccn1)Nc1cccc(Cl)c1	none
COc1ccc(CC(=O)Nc2nnc(SCc3ccccc3)s2)cc1S(=O)(=O)N1CCOCC1	SKN-1 inh 60.9 (no result: CFTR F508del cor)
CCCOCCOC(=O)c1[nH]c2c(c1C)C(=O)CC(c1cc(OC)ccc1OC)C2 (stereo not drawn)	CFTR F508del cor 9.6
CCc1nc2c(OCc3ccc(C(F)(F)F)cc3)cccn2c1N(C)C(=O)c1ccncc1	SKN-1 inh 54.3 (no result: ATG4B inh)
C[C@@H]1CN([C@@H](C)CO)C(=O)c2cc(NS(=O)(=O)c3cn(C)cn3)ccc2O[C@@H](C)CCCCO[C@H]1CN(C)Cc1ccncc1	none (no result: ATG4B inh, NRP1-CendR mod, SKN-1 inh, MPTP inh)
CCOc1ccc(CNC(=S)NCc2ccc(OCC)cc2)cc1	none
COc1cc2c(-c3ccccc3O)nc3c(c(C)nn3-c3ccccc3)c2cc1OC	NRP1-CendR mod 33 (no result: CFTR F508del cor)
C[C@@H]1CN([C@@H](C)CO)C(=O)c2cc(NC(=O)Nc3cccc4ccccc34)ccc2O[C@@H](C)CCCCO[C@@H]1CN(C)C(=O)Nc1ccccc1	none (no result: ATG4B inh, NRP1-CendR mod, SKN-1 inh, MPTP inh)
O=S(=O)(c1ccccc1)c1nc(-c2ccc(F)cc2)oc1N1CCOCC1	NRP1-CendR mod 22.4
CCCNc1ccc(C(=O)OCC)cc1[N+](=O)[O-]	none
C[C@@H]1CCCCO[C@@H](CN(C)C(=O)Nc2ccccc2)[C@@H](C)CN([C@H](C)CO)C(=O)c2cc(NC(=O)CCC(F)(F)F)ccc2O1	none (no result: ATG4B inh, NRP1-CendR mod, SKN-1 inh, MPTP inh)
